Potency, outcome and max activation data for eleven molecules are collected here from PubChem BioAssay (Tox21).

Unmarked numbers belong to inactive results. Results filed as inconclusive are left out. Activity calls are given as the source filed them. Calls come from the whole dose curve; as a rule, active = well fitted curve in the direction sought with a large enough effect in the repeat runs; inconclusive = weak or mixed curves; inactive = no such curve, though single readings can be large; an effect the other way counts as inactive or inconclusive.

Experiment [1] in a line: Caspase-3/7 induction in HepG2 cells by small molecules, qHTS assay (AID 1346978). Note: nearly all actives have a fitted effect of over 15% in size. Note: potency is the fitted concentration of half-maximal effect. Put shortly:
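Wild-type HepG2 cells, 2,000/well, settled 5 hr at 37 C and 5% CO2, then compound-treated for 17 hr; caspase-3/7 activity read by luminescent Caspase-Glo 3/7 after 30 min at room temperature.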
A general note: Quantitative high-throughput screening tests each substance at several concentrations.

A short description of experiment [2]: Caspase-3/7 induction in CHO-K1 cells by small molecules, qHTS cell viability counter screen (AID 1346979). Note: nearly all actives have a fitted effect of over 35% in size. Note: potency is the fitted concentration of half-maximal effect. In short, it runs like this:
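Multiplexed with Caspase-Glo 3/7 in CHO-K1 cells, this counter screen added CellTiter-Fluor after 16hr of compound exposure and recorded fluorescence 1hr later.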

The nature of experiment [3]: Caspase-3/7 induction in CHO-K1 cells by small molecules, qHTS assay (AID 1346980). Note: % is set by controls: 0 for no effect and ±100 for the full control effect; nearly all actives have a fitted effect of over 15% in size. In short, it runs like this: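 Wild-type CHO-K1 cells exposed to compounds for 17hr at 37 C, 5% CO2. Caspase-3/7 activity then measured by Caspase-Glo 3/7 luminescence after 30min at room temperature.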
Experiment [4] can be described thus: Caspase-3/7 induction in HepG2 cells by small molecules, qHTS cell viability counter screen (AID 1346981). Note: series mostly up to about 92 µM; % is set by controls: 0 for no effect and ±100 for the full control effect; nearly all actives have a fitted effect of over 30% in size. Put shortly: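 Wild-type HepG2 cells, 2,000/well, settled 5 hr at 37 C, 5% CO2 before compound addition. Viability read by CellTiter-Fluor fluorescence, reagent added after 16 hr compound exposure, then 1 hr at 37C, in the same wells as the caspase read.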

Experiment [5] has as its target Nuclear receptor subfamily 1 group I member 2 (Homo sapiens) (UniProt O75469). As to the kind of experiment: Human pregnane X receptor (PXR) small molecule agonists, qHTS assay (AID 1346982). For activation: % is set by controls: 0 for no effect and ±100 for the full control effect. Note: nearly all actives have a fitted effect of over 35% in size. Note: potency is the fitted concentration of half-maximal effect. In short, it runs like this: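 PXR-Luc HepG2 reporter cells (CYP3A4-driven luciferase) in 5% charcoal-stripped FBS medium, plated 5 h before compound addition, then treated 24 h at 37C. Luciferase read by ONE-Glo luminescence after 30 min at room temperature.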

The target of experiment [6] is Cytochrome P450 2D6 (Homo sapiens) (UniProt P10635). The experiment is described as follows: Cytochrome P450 Family 2 Subfamily D Member 6 (CYP2D6) small molecule antagonists: luciferase reporter qHTS assay (AID 1671196). Note: nearly all actives have a fitted effect of over 50% in size. Note: potency is the fitted concentration of half-maximal effect. Put shortly:
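Cell-free P450-Glo system: CYP2D6 with proluciferin substrate was pre-incubated with compound for 10 min, then reacted with NADPH regeneration for 1 h at room temperature. Luciferin product was detected after 20 min, and data were reported as relative luminescence units.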

For experiment [7], the target named is Cytochrome P450 2C19 (Homo sapiens) (UniProt P33261). The experiment is described as follows: Cytochrome P450 Family 2 Subfamily C Member 19 (CYP2C19) small molecule antagonists: luciferase reporter qHTS assay (AID 1671197). Note: potency is the fitted concentration of half-maximal effect; nearly all actives have a fitted effect of over 65% in size. Put shortly:
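Luminescent readout of CYP2C19 activity: luciferin product detected 20 min after adding detection reagent. Before that, compound and enzyme-substrate mix preincubated 10 min at room temperature; NADPH-regenerating system started a 1 h, 37C reaction. Ketoconazole as positive control.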
Background: In a reporter assay the amount or activity of a reporter protein is the signal.

Experiment [8] has as its target Cytochrome P450 2C9 (Homo sapiens) (UniProt P11712). As to the kind of experiment: Cytochrome P450 Family 2 Subfamily C Member 9 (CYP2C9) small molecule antagonists: luciferase reporter qHTS assay (AID 1671198). Note: nearly all actives have a fitted effect of over 50% in size. Note: potency is the fitted concentration of half-maximal effect. Put shortly: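 P450-Glo proluciferin substrate with CYP2C9 enzyme; 10 min RT preincubation, then NADPH regeneration 1 h at 37C; luciferin detection reagent 20 min RT, luminescence in relative luminescence units.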

Experiment [9] has as its target Cytochrome P450 1A2 (Homo sapiens) (UniProt P05177). The experiment is described as follows: Cytochrome P450 Family 1 Subfamily A Member 2 (CYP1A2) small molecule antagonists: luciferase reporter qHTS assay (AID 1671199). Note: nearly all actives have a fitted effect of over 50% in size. Note: potency is the fitted concentration of half-maximal effect. Put shortly: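 P450-Glo CYP1A2 enzyme–proluciferin substrate mix with compound 10 min at room temperature, then NADPH regeneration 1 h at room temperature. Luciferin detection reagent added, luminescence read after 20 min; furafylline positive control.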

Experiment [10] deals with Cytochrome P450 3A4 (Homo sapiens) (UniProt P08684). As to the kind of experiment: Cytochrome P450 Family 3 Subfamily A Member 4 (CYP3A4) small molecule antagonists: luciferase reporter qHTS assay (AID 1671201). Note: nearly all actives have a fitted effect of over 50% in size. Note: potency is the fitted concentration of half-maximal effect. Put shortly:
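Room-temperature assay throughout: 10 min compound–enzyme/substrate preincubation, 1 h reaction after NADPH regeneration solution, 20 min detection. Luciferin formed from proluciferin substrate is quantified by luminescence.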

The nature of experiment [11]: Human pregnane X receptor (PXR) small molecule agonists, qHTS cell viability counter screen (AID 1346977). Note: nearly all actives have a fitted effect of over 50% in size. Note: potency is the fitted concentration of half-maximal effect. Put shortly:
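After a 5hr pre-incubation, PXR-Luc HepG2 cells received compounds plus positive control in DMSO and were kept 24hr at 37C. Cell viability was quantified by fluorescence from CellTiter-Fluor added for the final hour.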

Experiment [12] concerns the target Nuclear receptor subfamily 1 group I member 2 (Rattus norvegicus) (UniProt Q9R1A7). As to the kind of experiment: Rat pregnane X receptor (rPXR) activation by small molecules, qHTS assay (AID 1346983). Note: % is set by controls: 0 for no effect and ±100 for the full control effect; nearly all actives have a fitted effect of over 20% in size. As to conditions: rPXR luciferase reporter cells, One-Glo luminescence, 24 h; max activation: stronger effect = higher value. In short, it runs like this: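 Cell-based rPXR activation assay: rPXR cells, 2,000 per well, rested 5hr at 37 C, then exposed to compounds in DMSO for 24 hr at 37 C. Luciferase activity read by One-Glo luminescence after 30 min at room temperature.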

Experiment [13] has as its target Nuclear receptor subfamily 1 group I member 2 (Homo sapiens) (UniProt O75469). The experiment is described as follows: CYP3A4 induction through human pregnane X receptor (PXR) by small molecules, qHTS assay (AID 1346984). Note: % is set by controls: 0 for no effect and ±100 for the full control effect; nearly all actives have a fitted effect of over 40% in size. Put shortly: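 DPX-2 HepG2 cells carrying a PXR response element and CYP3A4-promoter luciferase construct, treated with compounds 24 hr at 37C. Then P450-Glo CYP3A4 Luciferin-IPA substrate (3uM final) for 3 hr at 37C, One-Glo added, luminescence read.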

Experiment [14] has the same target. As to the kind of experiment: Human pregnane X receptor (PXR) activation by small molecules, qHTS assay (AID 1346985). Note: potency is the fitted concentration of half-maximal effect; nearly all actives have a fitted effect of over 40% in size. In short, it runs like this: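 DPX-2 cells (HepG2 co-transfected with a PXR response element and a CYP3A4-promoter luciferase construct) were seeded at 2,000 per well, rested 5 hr at 37C, then exposed to DMSO-dissolved compounds for 24 hr. Activation was read as luciferase luminescence.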

For experiment [15], the target named is Voltage-gated inwardly rectifying potassium channel KCNH2 (Homo sapiens) (UniProt Q12809). The experiment is described as follows: Human Ether-a-go-go-Related Gene (hERG) channel small molecule antagonists: fluorescence cell-based qHTS assay (AID 1671200). Note: nearly all actives have a fitted effect of over 50% in size. Note: potency is the fitted concentration of half-maximal effect. In short, it runs like this:
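Cell line hERG-U2OS; dye FluxOR II, 1 h RT dark; Tl+ stimulus; ex 480/em 540 nm, read each second for 2 min.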
(The hERG channel carries a current that helps repolarise heart muscle cells.)

Cytochrome P450 2D6 (Homo sapiens), sequence (P10635 whole entry, looked up): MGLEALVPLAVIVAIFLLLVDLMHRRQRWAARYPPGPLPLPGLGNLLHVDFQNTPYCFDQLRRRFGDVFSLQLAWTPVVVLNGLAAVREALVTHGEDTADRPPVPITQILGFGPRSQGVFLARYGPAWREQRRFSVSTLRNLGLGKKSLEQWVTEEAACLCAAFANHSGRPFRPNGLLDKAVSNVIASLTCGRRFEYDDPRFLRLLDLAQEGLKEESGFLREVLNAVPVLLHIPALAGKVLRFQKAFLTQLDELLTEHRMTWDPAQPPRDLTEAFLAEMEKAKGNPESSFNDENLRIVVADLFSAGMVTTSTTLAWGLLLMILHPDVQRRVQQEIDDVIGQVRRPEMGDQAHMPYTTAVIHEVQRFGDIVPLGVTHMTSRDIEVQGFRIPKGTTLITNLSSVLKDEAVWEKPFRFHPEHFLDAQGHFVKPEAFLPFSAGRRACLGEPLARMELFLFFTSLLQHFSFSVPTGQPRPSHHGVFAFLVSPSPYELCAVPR
Cytochrome P450 3A4 (Homo sapiens), sequence (P08684 whole entry, looked up): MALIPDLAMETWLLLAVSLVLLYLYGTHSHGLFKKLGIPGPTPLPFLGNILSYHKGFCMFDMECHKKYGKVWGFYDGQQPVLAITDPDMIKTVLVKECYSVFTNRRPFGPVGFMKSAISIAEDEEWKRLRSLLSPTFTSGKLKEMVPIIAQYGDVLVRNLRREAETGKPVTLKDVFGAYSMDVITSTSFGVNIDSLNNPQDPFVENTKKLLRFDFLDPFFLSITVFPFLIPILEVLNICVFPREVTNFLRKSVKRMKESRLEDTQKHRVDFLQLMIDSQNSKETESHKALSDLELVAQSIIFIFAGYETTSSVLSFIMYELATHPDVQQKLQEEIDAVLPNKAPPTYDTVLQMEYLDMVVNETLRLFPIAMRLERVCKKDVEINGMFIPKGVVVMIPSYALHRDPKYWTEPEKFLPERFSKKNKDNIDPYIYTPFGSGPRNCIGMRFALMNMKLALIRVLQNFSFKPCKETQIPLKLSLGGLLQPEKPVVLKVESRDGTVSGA
Cytochrome P450 2C19 (Homo sapiens), sequence (P33261 whole entry, looked up): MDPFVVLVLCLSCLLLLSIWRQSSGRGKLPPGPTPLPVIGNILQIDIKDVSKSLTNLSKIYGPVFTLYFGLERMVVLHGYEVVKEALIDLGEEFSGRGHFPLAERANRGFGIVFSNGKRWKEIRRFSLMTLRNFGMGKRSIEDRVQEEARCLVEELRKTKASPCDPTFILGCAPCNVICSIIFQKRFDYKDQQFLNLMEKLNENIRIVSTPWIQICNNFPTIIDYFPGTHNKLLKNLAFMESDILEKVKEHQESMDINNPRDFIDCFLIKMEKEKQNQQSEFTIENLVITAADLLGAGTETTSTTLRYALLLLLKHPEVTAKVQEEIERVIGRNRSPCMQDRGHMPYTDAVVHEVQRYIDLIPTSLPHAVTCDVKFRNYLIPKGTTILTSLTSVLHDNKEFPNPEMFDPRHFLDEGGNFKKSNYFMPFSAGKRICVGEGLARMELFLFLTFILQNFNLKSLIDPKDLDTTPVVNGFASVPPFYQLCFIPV
Nuclear receptor subfamily 1 group I member 2 (Rattus norvegicus), sequence (Q9R1A7 whole entry, looked up): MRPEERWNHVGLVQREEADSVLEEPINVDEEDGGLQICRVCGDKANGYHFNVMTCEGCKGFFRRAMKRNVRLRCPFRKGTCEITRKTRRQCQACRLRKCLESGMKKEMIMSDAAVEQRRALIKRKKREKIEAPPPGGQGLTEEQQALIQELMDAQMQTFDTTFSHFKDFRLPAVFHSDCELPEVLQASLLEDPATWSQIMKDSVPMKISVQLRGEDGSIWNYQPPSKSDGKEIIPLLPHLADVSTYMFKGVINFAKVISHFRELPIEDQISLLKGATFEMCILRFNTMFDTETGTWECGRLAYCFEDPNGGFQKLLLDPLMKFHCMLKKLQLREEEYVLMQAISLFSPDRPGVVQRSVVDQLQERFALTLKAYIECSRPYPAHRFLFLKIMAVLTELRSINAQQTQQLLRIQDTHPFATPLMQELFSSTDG
Nuclear receptor subfamily 1 group I member 2 (Homo sapiens), sequence (O75469 whole entry, looked up): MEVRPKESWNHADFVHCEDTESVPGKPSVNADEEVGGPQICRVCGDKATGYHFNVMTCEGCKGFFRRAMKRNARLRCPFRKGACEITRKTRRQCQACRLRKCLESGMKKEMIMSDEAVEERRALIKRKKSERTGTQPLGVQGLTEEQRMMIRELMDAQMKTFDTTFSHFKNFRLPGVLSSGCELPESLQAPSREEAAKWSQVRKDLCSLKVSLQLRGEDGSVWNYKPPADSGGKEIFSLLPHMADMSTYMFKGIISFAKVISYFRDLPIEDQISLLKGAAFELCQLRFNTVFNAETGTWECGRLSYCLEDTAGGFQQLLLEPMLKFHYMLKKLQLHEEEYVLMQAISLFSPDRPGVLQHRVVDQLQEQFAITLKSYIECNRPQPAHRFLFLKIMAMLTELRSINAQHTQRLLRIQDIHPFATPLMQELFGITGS
Cytochrome P450 1A2 (Homo sapiens), sequence (P05177 whole entry, looked up): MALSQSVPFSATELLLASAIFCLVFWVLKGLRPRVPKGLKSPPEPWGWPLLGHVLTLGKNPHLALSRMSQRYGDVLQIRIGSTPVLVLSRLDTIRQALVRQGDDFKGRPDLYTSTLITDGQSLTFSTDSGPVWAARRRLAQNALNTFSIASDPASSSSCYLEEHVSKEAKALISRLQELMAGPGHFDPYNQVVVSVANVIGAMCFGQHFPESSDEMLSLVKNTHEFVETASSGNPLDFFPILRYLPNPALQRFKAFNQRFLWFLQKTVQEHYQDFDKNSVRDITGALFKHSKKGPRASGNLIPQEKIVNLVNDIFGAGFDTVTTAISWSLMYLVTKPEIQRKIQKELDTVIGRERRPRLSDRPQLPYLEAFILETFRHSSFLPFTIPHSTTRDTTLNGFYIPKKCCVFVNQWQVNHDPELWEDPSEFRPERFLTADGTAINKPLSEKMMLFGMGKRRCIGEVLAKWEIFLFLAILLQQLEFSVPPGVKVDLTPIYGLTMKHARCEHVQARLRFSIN
Cytochrome P450 2C9 (Homo sapiens), sequence (P11712 whole entry, looked up): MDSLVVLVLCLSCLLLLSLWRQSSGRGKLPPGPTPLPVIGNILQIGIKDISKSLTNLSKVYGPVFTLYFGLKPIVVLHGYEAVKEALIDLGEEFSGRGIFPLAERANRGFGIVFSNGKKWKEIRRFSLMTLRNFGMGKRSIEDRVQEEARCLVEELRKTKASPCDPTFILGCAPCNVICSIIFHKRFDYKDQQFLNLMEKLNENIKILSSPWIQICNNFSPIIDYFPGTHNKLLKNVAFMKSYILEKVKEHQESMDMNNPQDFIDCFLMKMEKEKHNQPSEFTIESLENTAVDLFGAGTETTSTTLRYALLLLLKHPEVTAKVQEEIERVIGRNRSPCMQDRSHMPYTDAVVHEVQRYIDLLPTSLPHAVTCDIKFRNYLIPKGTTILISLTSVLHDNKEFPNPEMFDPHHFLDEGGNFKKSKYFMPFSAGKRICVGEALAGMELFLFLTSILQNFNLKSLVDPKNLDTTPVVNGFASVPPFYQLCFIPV
Voltage-gated inwardly rectifying potassium channel KCNH2 (Homo sapiens), sequence (Q12809 whole entry, looked up): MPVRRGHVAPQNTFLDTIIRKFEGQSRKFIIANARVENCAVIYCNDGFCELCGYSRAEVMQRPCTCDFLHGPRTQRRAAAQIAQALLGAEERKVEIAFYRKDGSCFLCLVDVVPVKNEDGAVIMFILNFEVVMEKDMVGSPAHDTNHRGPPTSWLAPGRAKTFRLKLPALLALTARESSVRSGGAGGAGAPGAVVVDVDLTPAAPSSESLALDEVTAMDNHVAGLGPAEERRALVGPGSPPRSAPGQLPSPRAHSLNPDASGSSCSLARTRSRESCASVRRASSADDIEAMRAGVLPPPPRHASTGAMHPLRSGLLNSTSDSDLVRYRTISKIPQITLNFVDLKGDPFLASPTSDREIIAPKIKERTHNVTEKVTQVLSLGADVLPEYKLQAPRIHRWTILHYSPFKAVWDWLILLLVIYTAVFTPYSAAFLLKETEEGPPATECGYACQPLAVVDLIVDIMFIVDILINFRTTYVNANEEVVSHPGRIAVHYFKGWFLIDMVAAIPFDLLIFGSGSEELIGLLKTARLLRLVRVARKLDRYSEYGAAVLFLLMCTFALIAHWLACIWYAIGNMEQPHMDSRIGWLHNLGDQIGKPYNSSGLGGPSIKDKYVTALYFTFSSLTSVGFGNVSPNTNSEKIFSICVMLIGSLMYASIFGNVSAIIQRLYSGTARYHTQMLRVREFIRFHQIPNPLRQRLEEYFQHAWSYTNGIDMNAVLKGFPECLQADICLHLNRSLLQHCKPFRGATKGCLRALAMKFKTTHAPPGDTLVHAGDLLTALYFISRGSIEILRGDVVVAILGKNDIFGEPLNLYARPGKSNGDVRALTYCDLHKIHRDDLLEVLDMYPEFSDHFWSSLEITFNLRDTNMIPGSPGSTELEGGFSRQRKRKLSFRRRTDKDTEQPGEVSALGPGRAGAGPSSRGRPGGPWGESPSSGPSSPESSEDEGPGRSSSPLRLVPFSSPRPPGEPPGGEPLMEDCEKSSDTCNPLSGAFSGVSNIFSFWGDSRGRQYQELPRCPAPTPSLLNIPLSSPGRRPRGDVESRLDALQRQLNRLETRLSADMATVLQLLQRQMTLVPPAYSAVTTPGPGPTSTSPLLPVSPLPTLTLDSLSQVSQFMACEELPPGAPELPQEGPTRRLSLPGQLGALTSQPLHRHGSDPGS

With `NC(=O)N(O)[C@@H]1C=C[C@H](Oc2cccc(Oc3ccc(F)cc3)c2)C1`, the Potency result in [1] and in experiment [4] was “inactive” each time. Besides, the Potency in experiment [2] was 68.6 µM (active); in experiment [5], 19.3 µM (active); in experiment [6], 5.03 µM (active); in experiment [7], 8.94 µM (active); in experiment [8], 31.7 µM (active); in experiment [9], 7.96 µM (active). In addition, in experiment [10], the Potency was 0.894 µM (active). For the same molecule, the molecule was classed as inactive in experiment [3].
Turning to `CC1=C(/C=C/C(C)=C\C=C\C(C)=C\C(=O)O)C(C)(C)CCC1`, the molecule was called inactive in experiment [3]. In addition, the Potency is 54.5 µM (active) in experiment [5], 35.6 µM (active) in [7] and 22.4 µM (active) in [10]. In experiment [9], the Potency result is “inactive”.
With `Nc1ccc(C(=O)OCCCOC(=O)c2ccc(N)cc2)cc1`, the Potency entry in [11] and in experiment [4] was “inactive” throughout. Moreover, in experiment [3], the molecule was classed as inactive. For the same molecule, the Potency was 54.5 µM (active) in [5]; 39.9 µM (active) in experiment [6]; 17.8 µM (active) in experiment [7]; 7.1 µM (active) in experiment [8]; 7.1 µM (active) in [9]; 2.24 µM (active) in experiment [10].
With `C(=C\c1ccccc1)/CN1CCN(C(c2ccccc2)c2ccccc2)CC1`, the Potency result in experiment [1] and in [4] was “inactive” throughout. For the same molecule, the call in experiment [3] was inactive. In [12], the max activation was 1.1%.
Turning to `CCOc1cc(N)c(Cl)cc1C(=O)NCC1CN(Cc2ccc(F)cc2)CCO1` (configuration not stated), the Potency result in [1], in experiment [2], in [13] and in [6] was “inactive” throughout. Moreover, the molecule was called inactive in experiment [3]. Moreover, the Potency in [5] is 5.31 µM (active); in experiment [14] it was 12.6 µM (active); in experiment [7] it was 3.47 µM (active); in experiment [9], 1.55 µM (active). Moreover, in experiment [12], the max activation is 0.0903%.
Take `COc1cc2ncnc(Nc3ccc(F)c(Cl)c3)c2cc1OCCCN1CCOCC1`: the Potency is 23.7 µM (active) in [11], 29.8 µM (active) in experiment [2] and 38.9 µM (active) in experiment [7]. The Potency entry in experiment [5], in [8], in [9] and in experiment [15] was “inactive” in each case. The max activation in experiment [12] is -4.52%.
With `O=C(Nc1ccccc1)Nc1ccccc1`, the Potency entry in experiment [11], in experiment [4], in [15] and in experiment [10] was “inactive” in each case. In [3], the molecule was classed as inactive. For the same molecule, the Potency is 4.88 µM (active) in [5]; 28.4 µM (active) in [6]; 4.5 µM (active) in [7]; 22.6 µM (active) in [8]; 17.9 µM (active) in experiment [9].
For `COC(=O)Nc1nc2ccc(C(=O)c3cccs3)cc2[nH]1`, the Potency was 0.266 µM (active) in [1], 26.6 µM (active) in [5] and 12.9 µM (active) in experiment [9]. The molecule was classed as inactive in experiment [3]. Besides, the Potency result in [4], in [15] and in experiment [10] was “inactive” in each case.
In the case of `CC[C@@H]([C@H](C)O)n1ncn(-c2ccc(N3CCN(c4ccc(OC[C@@H]5CO[C@@](Cn6cncn6)(c6ccc(F)cc6F)C5)cc4)CC3)cc2)c1=O`, the Potency in experiment [2] is 7.5 µM (active); in [5], 10.6 µM (active). Also, the molecule was classed as inactive in [3]. The Potency result in experiment [9] was “inactive”.
With `CCC(Cc1ccccc1)(C(=O)c1ccc(N2CCOCC2)cc1)N(C)C` (configuration not stated), the Potency entry in [1] and in [9] was “inactive” each time. The molecule was called inactive in experiment [3]. Moreover, the Potency was 30.6 µM (active) in [5], 39.9 µM (active) in experiment [7], 35.6 µM (active) in experiment [8] and 13.8 µM (active) in [15].
On to `O=C(c1ccc(O)cc1)c1ccc(Cl)cc1`, for which the Potency result in experiment [1], in [4] and in experiment [15] was “inactive” in each case. The molecule was classed as inactive in [3]. Besides, the Potency in experiment [5] was 24.9 µM (active); in [7], 18.2 µM (active); in [8] it was 25.7 µM (active); in experiment [9] it was 18.2 µM (active).
